G9a inh: G9a (human) methyltransferase inhibition | Q96KQ7 | G9a H3K9 monomethylation, AlphaScreen, 2 h | Potency, µM (highest dose often 102 µM), hits mostly inhibitors | actives 8.8% (n = 350,000); note: nearly all actives have a fitted effect of over 75% in size
Target sequence (Q96KQ7 913-1193 limits assumed): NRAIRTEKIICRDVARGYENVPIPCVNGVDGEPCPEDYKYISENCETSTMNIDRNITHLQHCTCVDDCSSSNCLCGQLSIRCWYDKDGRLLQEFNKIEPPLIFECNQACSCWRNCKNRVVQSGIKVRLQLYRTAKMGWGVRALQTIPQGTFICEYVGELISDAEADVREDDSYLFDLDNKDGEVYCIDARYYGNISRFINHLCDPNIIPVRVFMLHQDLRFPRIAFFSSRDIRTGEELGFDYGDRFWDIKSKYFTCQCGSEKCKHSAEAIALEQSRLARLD
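AlphaScreen read-out: biotin-H3K9 peptide (500 nM) methylation by 20 nM enzyme with 20 uM SAM, 2 h at room temperature after 15 min compound preincubation; anti-monomethyl H3K9 antibody plus donor/acceptor beads, 10 min dark.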
HP1b binding inh: HP1-beta chromodomain-methylated histone interaction inhibition; AlphaScreen HP1-beta / biotin-H3K9me3 peptide binding; actives 0.56% (n = 390,000); Potency, µM (top dose mostly 114 µM), hits mostly inhibitors; P83916; AID 540317; note: nearly all actives have a fitted effect of over 70% in size
Target sequence (P83916 whole entry, looked up): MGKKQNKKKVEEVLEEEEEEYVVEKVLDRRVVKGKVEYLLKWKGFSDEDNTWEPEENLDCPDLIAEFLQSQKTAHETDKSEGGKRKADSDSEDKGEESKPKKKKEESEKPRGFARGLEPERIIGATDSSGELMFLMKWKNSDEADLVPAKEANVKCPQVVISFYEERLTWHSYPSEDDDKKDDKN
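Compound inhibition of the preformed complex between 50 nM HP1-beta and 50 nM biotinylated H3K9me3 peptide was read by AlphaScreen. Buffer was PBS pH 7.4 with 0.01% Tween-20. Incubations ran 30 min at room temperature, with 10 ug/mL donor/acceptor beads.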
JMJD2A Tudor: blocks the human JMJD2A Tudor domain. AlphaScreen JMJD2A-Tudor / H3K4me3 peptide binding. actives 4.4% (n = 390,000). AID 504339. Potency, µM (titrated, usually from 114 µM), hits mostly inhibitors; note: nearly all actives have a fitted effect of over 50% in size
L3MBTL1 block: L3MBTL1 (human) inhibition; Q9Y468; AlphaScreen L3MBTL1–H3K9me1 peptide binding; Potency, µM (highest dose often 57.1 µM), hits mostly inhibitors; actives 0.66% (n = 230,000); AID 485360; note: nearly all actives have a fitted effect of over 60% in size
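AlphaScreen proximity signal between nickel-chelate acceptor and streptavidin donor beads (final 10 ug/mL) reports binding of 50 nM L3MBTL1 to 75 nM biotin-H3 K9me1 peptide; complex incubated with compounds 30 min at room temperature; cefsulodin titration as control.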
BAZ2B block: blocks human BAZ2B; AlphaScreen BAZ2B-H3K14Ac peptide displacement; Potency, µM (series often up to 114 µM), most hits filed as inhibitors; actives 4.4% (n = 360,000); AID 504333; note: nearly all actives have a fitted effect of over 60% in size
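AlphaScreen luminescence quantifies BAZ2B engagement of H3K14Ac peptide; the protein and biotinylated peptide are both at 50 nM final, buffer PBS pH 7.4 with 0.01% Tween-20, all steps at room temperature.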
Hits are given with their value; i = inactive; ? = inconclusive; nt = no result shown; [ ] = another dose, or the depositor's remark. The list is not random: actives were taken first. Their share in the collection is about 11%. Calls come from the whole dose curve; as a rule, active = well fitted inhibition curve with a large enough effect; inconclusive = small, poorly fitted or top-dose-only effect; inactive = no such curve, though single readings can be large or run the other way.

SMILES | G9a inh | HP1b binding inh | JMJD2A Tudor | L3MBTL1 block | BAZ2B block
COc1ccccc1C1C(C#N)=C(N)Oc2cc(C)n(Cc3ccccn3)c(=O)c21 (stereo not drawn) | 35µM | i | i | nt | ?
O=C(CCNC(=O)c1ccc(Br)cc1)Nc1ccccc1N1CCCCC1 | 56µM | i | i | i | i
OC(CNC1CCCCC1)COCCOc1ccc(Br)cc1 (stereo not drawn) | i | i | i | i | i
CN1CCN(CCC(=O)Nc2ccc(C3CCCC3)cc2)CC1 | 32µM | i | i | i | ?
CCCCOC(=O)c1ccc(NC(=O)/C(C#N)=C/c2ccc(-c3ccccc3)o2)cc1 | i | i | i | nt | i
N[C@@H](CSCCCO)C(=O)O | i | nt | nt | nt | nt
CCOc1ccc2nc(SCC(=O)N3CCCCCC3)c(C#N)cc2c1 | i[12.7 µM] | i | i | nt | ?
Cc1ccc(-n2nc(C(=O)N3CCN(c4ccccc4F)CC3)c3c4ccccc4n(C)c3c2=O)cc1 | i | i | i | nt | nt
O=C(COC(=O)C1=COCCO1)NCc1ccc(Cl)cc1 | i | i | i | i | i
NC(=O)CC1Nc2cccc3cccc(c23)NC1=O (stereo not drawn) | i | ? | i | i | i
COCCOC(=O)c1c(C)oc2c1cc(NS(=O)(=O)c1ccc(Cl)c(C)c1)c1ccccc12 | i | i | i | nt | i
CN(CC(=O)Nc1ccccc1C(F)(F)F)C(=O)c1cc(Cl)nc2ccccc12 | i[0.501 µM] | i | i | i | i
Cc1cc(O)ccc1Nc1nc(-c2sc(N)nc2C)cs1 | i | i | 50µM | i | i
CN1CCC(N(C)C(=O)COc2ccccc2-c2ccccc2)CC1 | i | i | i | i | i
CC(C)c1nc2cc(C(=O)N3CCN(c4cnccn4)CC3)ccc2o1 | ? | i | i | nt | i
CCC(Sc1nnc2c3ccccc3n(CC)c2n1)C(=O)Nc1ccc(NC(C)=O)cc1 (stereo not drawn) | i | i | i | nt | i
CC(COc1cccc2ccccc12)CN1CCN(C)CC1 (stereo not drawn) | 45µM | i | i | ? | i
O=[N+]([O-])c1ccccc1S(=O)(=O)Oc1ccc(C(=S)N2CCOCC2)cc1 | 28µM | ? | ? | i | i
COc1cc(-c2ccc3ncnc(NCC4CCCO4)c3c2)cc(OC)c1OC (stereo not drawn) | nt | nt | i | nt | nt
COc1cccc(-n2c(SCC(=O)N3CCc4ccccc43)nc3c([nH]c4ccccc43)c2=O)c1 | i | i | i | nt | i
CCCCn1nnnc1NCc1ccc(OC)c(OC)c1OC | i | i | i | i | i
Cc1ccc(N2C(N)=C(C#N)C(c3cc(CN4CCOCC4)cs3)C3=C2CC(C)(C)CC3=O)cc1 (stereo not drawn) | 50µM | i | i | nt | i
COc1cc(CNn2cn[nH]c2=S)ccc1OCC(=O)NC(C)(C)C | 18µM | i | ? | i | i
CCOC(=O)c1ccc(/[N+]([O-])=C/c2ccccc2)cc1 | i[0.501 µM] | ? | 32µM | i | ?
O=C(Nc1cccc2ccccc12)N1CC=C(c2ccccc2)CC1 | 45µM | i | i | nt | i
SMILES | G9a inh | HP1b binding inh | JMJD2A Tudor | L3MBTL1 block | BAZ2B block
O=C1S/C(=C\c2ccc(N3CCOCC3)o2)C(=O)N1Cc1ccc(F)cc1 | ? | i | ? | i | i
Cc1ccc(Cl)c(OCCN2CCc3ccccc3C2)c1 | nt | i | i | i | i
C#CCOCCOCCOCCNc1nc(N2CCN(C(=O)C(CCC(=O)O)n3cc(C(N)CC(C)C)nn3)CC2)nc(N2CCN(C(=O)C(Cc3cc4ccccc4[nH]3)n3cc(C(N)Cc4ccc(O)cc4)nn3)CC2)n1 (stereo not drawn) | i[12.7 µM] | i | 56.2µM | i | 44.7µM
CCc1nc(SCC(=O)Nc2ccc(N(C)C)cc2)n[nH]1 | i[0.501 µM] | i | i | i | i
CCc1c(C)sc(NC(=O)Cc2ccccc2C)c1C(=O)N1CCOCC1 | 35.5µM | ? | i | nt | i
COc1ccc(CN2CCC(C(=O)N3CCN(c4ccccc4F)CC3)CC2)cc1OC | ? | ? | 0.89µM | i | 56µM
Cc1ccccc1CN1CCN(CC(=O)NCc2ccccc2Cl)C1=O | i | i | i | nt | i
O=C(CNc1ccc(Br)cc1)c1ccc(O)cc1 | 44.7µM | i | ? | nt | i
CCOc1ccccc1C(=O)Oc1c(S(=O)(=O)c2ccc(C)cc2)c(C)nn1-c1ccccc1 | ? | i | i | nt | ?

Bioassay records from PubChem BioAssay.
